Out of some 5,500 compounds screened, about 2,000 (36%) were called active. Another 18% or so got no clear call; they are omitted. Rule as the data show it: active = normalized growth mostly below about 0.91 (no sharp cut-off); inconclusive = no clear call, values can overlap the other calls; inactive = mostly above about 0.92. Some of the results follow.
Assay: chemical genetic growth profiling, strain panel (AID 1159580);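 also: tested at 20 µM; growth read once vehicle control cultures reached saturation at 30 °C; 1 = growth at the plate median or of vehicle wells; lower values mean less growth of the strain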
Conditions: S. cerevisiae deletion strains, growth OD

Measured: normalized growth

CC(C)NCC(O)c1ccc(NS(C)(=O)=O)cc1 (stereo unspecified)
inactive: locus YAL040C, strain CLN3, hits give low values 1.01 | locus YCL061C, strain MRC1 (second series), hits give low values 1 | locus YDR363W, strain ESC2, hits give low values 0.973 | locus YER002W, strain NOP16, hits give low values 1 | locus YGR078C, strain PAC10, hits give low values 1.01 | locus YJR075W, strain HOC1, hits give low values 0.986 | locus YMR263W, strain SAP30, hits give low values 1 | locus YMR307W, strain GAS1, hits give low values 1.02 | locus YNL153C, strain GIM3, hits give low values 1.04 | locus YNL175C, strain NOP13, hits give low values 1 | locus YNL197C, strain WHI3, hits give low values 1.01 | locus YNL224C, strain SQS1, hits give low values 1 | locus YNL322C, strain KRE1, hits give low values 0.985 | locus YOR083W, strain WHI5 (second series), hits give low values 1 | locus YPL055C, strain LGE1, hits give low values 0.977 | locus YPL241C, strain CIN2, hits give low values 0.999

O=C(NC1CCCCC1)NC1CCCCC1
inactive: locus YAL021C, strain ccr4, hits give low values 0.987 | locus YAL026C, strain drs2, hits give low values 0.995 | locus YAL030W, strain snc1, hits give low values 0.976 | locus YBL061C, strain skt5, hits give low values 0.976 | locus YBR009C, strain hhf1, hits give low values 0.998 | locus YBR023C, strain chs3, hits give low values 0.976 | locus YBR171W, strain sec66, hits give low values 0.977 | locus YBR231C, strain swc5, hits give low values 0.981 | locus YBR279W, strain paf1, hits give low values 0.981 | locus YCL011C, strain gbp2, hits give low values 0.973 | locus YCL016C, strain dcc1, hits give low values 0.97 | locus YCL061C, strain MRC1, hits give low values 0.983 | locus YCL069W, strain vba3, hits give low values 0.978 | locus YCR088W, strain abp1, hits give low values 0.973 | locus YDL005C, strain med2, hits give low values 0.981 | locus YDL040C, strain nat1, hits give low values 0.981 | locus YDR001C, strain nth1, hits give low values 0.972 | locus YDR069C, strain doa4, hits give low values 0.979 | locus YDR137W, strain rgp1, hits give low values 0.964 | locus YDR159W, strain sac3, hits give low values 0.995 | locus YDR195W, strain ref2 0.958 | locus YDR297W, strain sur2, hits give low values 0.971 | locus YDR334W, strain swr1, hits give low values 0.961 | locus YDR335W, strain msn5, hits give low values 0.98 | locus YDR392W, strain spt3, hits give low values 0.918 | locus YEL003W, strain gim4, hits give low values 0.983 | locus YEL037C, strain rad23, hits give low values 0.977 | locus YEL061C, strain CIN8 (second series), hits give low values 0.982 | locus YER015W, strain faa2, hits give low values 0.99 | locus YER016W, strain bim1, hits give low values 0.981 | locus YER111C, strain swi4, hits give low values 0.96 | locus YER155C, strain BEM2 (second series), hits give low values 0.971 | locus YFR010W, strain ubp6, hits give low values 0.988 | locus YGL167C, strain pmr1, hits give low values 0.976 | locus YGL173C, strain kem1, hits give low values 0.98 | locus YGL227W, strain vid30, hits give low values 0.972 | locus YGL240W, strain doc1, hits give low values 0.986 | locus YGL253W, strain hxk2, hits give low values 0.99 | locus YHR013C, strain ard1, hits give low values 0.97 | locus YHR027C, strain rpn1, hits give low values 1 | locus YHR030C, strain SLT2, hits give low values 1.08 | locus YHR079C, strain IRE1, hits give low values 1.07 | locus YHR142W, strain chs7, hits give low values 0.956 | locus YJL092W, strain hpr5, hits give low values 0.981 | locus YJL095W, strain BCK1 (second series), hits give low values 0.973 | locus YJL095W, strain BCK1, hits give low values 1.07 | locus YJL115W, strain asf1, hits give low values 0.969 | locus YJL129C, strain trk1, hits give low values 0.953 | locus YJL154C, strain vps35, hits give low values 0.972 | locus YJL164C, strain tpk1, hits give low values 0.995 | locus YJL166W, strain qcr8, hits give low values 0.985 | locus YJL187C, strain SWE1, hits give low values 0.979 | locus YJR066W, strain TOR1, hits give low values 1.01 | locus YKL160W, strain elf1, hits give low values 0.977 | locus YKR026C, strain gcn3, hits give low values 0.972 | locus YKR091W, strain srl3, hits give low values 0.977 | locus YLL001W, strain dnm1, hits give low values 0.966 | locus YLL026W, hits give low values 0.981 | locus YLL041C, strain sdh2, hits give low values 0.982 | locus YLR027C, strain aat2, hits give low values 0.991 | locus YLR113W, strain HOG1, hits give low values 1.03 | locus YLR221C, strain rsa3, hits give low values 0.976 | locus YLR258W, strain gsy2, hits give low values 0.972 | locus YLR262C, strain YPT6 (second series), hits give low values 0.96 | locus YLR320W, strain mms22, hits give low values 0.974 | locus YLR342W, strain FKS1, hits give low values 0.975 | locus YLR357W, strain rsc2, hits give low values 0.977 | locus YLR370C, strain arc18, hits give low values 0.983 | locus YLR384C, strain iki3, hits give low values 0.951 | locus YML120C, strain ndi1, hits give low values 0.969 | locus YMR058W, strain fet3, hits give low values 0.987 | locus YMR125W, strain sto1, hits give low values 0.96 | locus YMR129W, hits give low values 0.977 | locus YMR205C, strain PFK2, hits give low values 0.969 | locus YMR231W, strain pep5, hits give low values 0.978 | locus YNL071W, strain lat1, hits give low values 0.985 | locus YNL183C, strain NPR1, hits give low values 1 | locus YNL209W, strain ssb2, hits give low values 0.974 | locus YNL248C, strain rpa49, hits give low values 0.98 | locus YNL322C, strain KRE1 (second series), hits give low values 0.962 | locus YNR049C, strain mso1, hits give low values 0.978 | locus YOR001W, strain rrp6, hits give low values 0.995 | locus YOR070C, strain gyp1, hits give low values 0.97 | locus YOR080W, strain dia2, hits give low values 0.971 | locus YOR083W, strain WHI5, hits give low values 0.971 | locus YOR106W, strain vam3, hits give low values 0.983 | locus YOR231W, strain MKK1, hits give low values 1.04 | locus YOR265W, strain rbl2, hits give low values 0.979 | locus YOR270C, strain vph1, hits give low values 0.905 | locus YOR290C, strain snf2, hits give low values 0.953 | locus YPL051W, strain arl3, hits give low values 0.983 | locus YPL078C, strain atp4, hits give low values 0.981 | locus YPL106C, strain sse1, hits give low values 0.951 | locus YPL240C, strain hsp82, hits give low values 0.98 | locus YPL256C, strain CLN2, hits give low values 1.08

Source: PubChem BioAssay AID1159580 (chemical genetic matrix, 2015)
